Assay results as given in PubChem BioAssay (Tox21).
Inconclusive results are not listed. A call without a number means that no potency is given here. Activity calls are given as the source filed them. Calls follow the shape of the dose curve; as a rule, active = well fitted cell-killing curve with a large enough effect in the repeat runs (not every such curve was filed as active); inconclusive = weak or mixed curves, or effect the other way; inactive = no such curve, though single readings can be large or run the other way.

assay: qHTS assay to identify small molecule antagonists of the farnesoid-X-receptor (FXR) signaling pathway - cell viability counter screen (AID 743221); details: FXR-bla HEK293T viability, CellTiter-Glo luminescence, 16 h; series mostly up to 62.6 µM; also: nearly all actives have a fitted effect of over 50% in size
Excerpt: National Center for Advancing Translational Sciences [NCATS]
NIH Chemical Genomics Center [NCGC]
U.S. Environmental Protection Agency [EPA]
National Institutes of Environmental Health Sciences [NIEHS]
National Toxicology Program [NTP]
U.S. Food and Drug Administration [FDA]
The farnesoid-X-receptor (FXR), a nuclear hormone receptor, is highly expressed in liver, intestine, kidney and adrenal cortex. Natural ligands of FXR are the bile acids (Cholic acid, Chenodeoxy cholic acid etc). FXR is an important regulator of diverse metabolic pathways, including the bile acid homeostasis, lipid and glucose metabolisms. FXR regulates the expression of target genes by binding either as a monomer or as a heterodimer with the retinoid X receptor (RXR). Numerous studies have reported that FXR exerts protective function during cholestasis, diabetes, liver regeneration, and cancer. To identify compounds that inhibit FXR signaling, GeneBLAzer FXR-UAS-bla HEK 293T cell line (Invitrogen, Carlsbad, CA) containing a beta-lactamase reporter gene under the control of a UAS response element was used to screen the Tox21 10K compound library. The cytotoxicity of the Tox21 compound library against the FXR-bla cell line was tested in parallel by measuring the cell viability using CellTiter-Glo assay in the same wells.
Tox21 Assay Protocol Summary:
FXR-bla cells were dispensed at 5000 cells/5uL/well in 1536-well black wall/clear bottom plates using a Multidrop Combi (Thermo Fisher Scientific, Waltham, MA) dispenser. After the assay plates were incubated at 37 C and 5% CO2 for 5 h, 23 nL of compounds dissolved in DMSO, positive controls or DMSO only was transferred to the assay plate by a Pintool station (Kalypsys, San Diego, CA), followed by addition of 1 uL Chenodeoxycholic acid (50 uM, final concentration in the wells). The assay plates were incubated at 37C for 16 h. After 1 uL of LiveBLAzerTM B/G FRET substrate was added using a Bioraptr Flying Reagent Dispenser (FRD) workstation (Beckman Coulter, Indianapolis, IN), the plates were incubated at room temperature for 2 h, and fluorescence intensity was measured by an Envision plate reader (PerkinElmer, Shelton, CT). For cell viability readout that measures cytotoxicity, 4uL/well of CellTiter-Glo reagent was added into the assay plates using a Bioraptr FRD. After 30 min incubation at room temperature, the luminescence intensity in the plates was measured using a ViewLux plate reader (PerkinElmer).

SMILES | Potency
COc1ccc2c(c1)CCCC2=O | inactive
CCCCC/C=C\CCC=O | inactive
CC(NC(CCc1ccccc1)C(=O)O)C(=O)N1C(=O)N(C)CC1C(=O)O (stereo not given) | inactive
C[C@H]1C[C@@H](O)CC(C)(C)C1 | inactive
CC(C)OC(=O)c1ccccc1 | inactive
CC/C=C\CC/C=C/C(OCC)OCC | inactive
O=[N+]([O-])c1ccc(F)cc1F | inactive
CCO/C([O-])=N/c1c[n+](N2CCOCC2)no1 | inactive
CN1CCN(c2cc3c(cc2F)c(=O)c(C(=O)O)cn3-c2ccc(F)cc2)CC1 | inactive
CCN1CCC[C@H]1CNC(=O)c1c(O)c(Cl)cc(Cl)c1OC | inactive
CCc1nccnc1CC | inactive
N=c1nc(N2CCCCC2)cc(N)n1O | inactive
COCCCOCCCOC | inactive
CS(=O)(=O)O | inactive
CC(C)NC(=O)NC(C)C | inactive
Cc1nc2c([nH]1)c(=O)n(C)c(=O)n2Cc1ccco1 | inactive
Nc1c[n+](N2CCOCC2)no1 | inactive
CCN1CCC[C@H]1CNC(=O)c1cc(S(N)(=O)=O)ccc1OC | inactive
FC(F)OC(Cl)C(F)(F)F (stereo not given) | inactive
CCOc1ccc(C(=O)OCCN(CC)CC)cc1 | inactive

SMILES | Potency
C1OCOCO1 | inactive
Cc1cccc(C)c1NC(=O)C(C)N (stereo not given) | inactive
O=C1OC(=O)C2CCCCC12 (stereo not given) | inactive
CC1(C)C(O)C(C)(C)C1O (stereo not given) | inactive
CC1=CC(C)C(C=O)CC1 (stereo not given) | inactive
CCOC(=O)[C@H](CCc1ccccc1)N[C@@H](C)C(=O)N1[C@H](C(=O)O)C[C@@H]2CCC[C@@H]21 | inactive
O=C[C@H](O)[C@@H](O)[C@H](O)[C@H](O)CO | inactive
Nc1ccccc1S(=O)(=O)O | inactive
O=C1CC2CC1C1CCCC21 (stereo not given) | inactive
COc1ccc(CCN(C)CCCC(C#N)(c2cc(OC)c(OC)c(OC)c2)C(C)C)cc1OC (stereo not given) | inactive
Cn1c(N)c(N=O)c(=O)n(C)c1=O | inactive
O=C(O)CCCl | inactive
OC1CCCCC1c1ccccc1 (stereo not given) | inactive
O=S(O)CO | inactive
CC(=O)CC(C)(C)C1CCCCC1 | inactive
Oc1ccc(C2CNCCc3c2cc(O)c(O)c3Cl)cc1 (stereo not given) | inactive
COc1cc(C(=O)N2CCCCCCC2)cc(OC)c1OC | inactive
ClC(Cl)(Br)Br | inactive
CC(=O)OC/C=C(\C)CC/C=C(\C)CCC=C(C)C | inactive
CN1CCCC1 | inactive
